Screening data as filed in PubChem.
AmpC detergent = qHTS Inhibitors of AmpC Beta-Lactamase (assay with detergent); P00811; Potency, µM (titrated, usually from 114 µM), inactives show at the highest dose activity change, negative = inhibition, hits mostly inhibitors; AmpC hydrolysis of nitrocefin, absorbance 480 nm, 0.01% Triton; AID 485294, 2010; actives 0.041% (n = 370,000);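 note: 0% = no-compound wells and -100% = no-enzyme wells; nearly all actives have a fitted effect of over 25% in size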
Target sequence (P00811 whole entry, looked up): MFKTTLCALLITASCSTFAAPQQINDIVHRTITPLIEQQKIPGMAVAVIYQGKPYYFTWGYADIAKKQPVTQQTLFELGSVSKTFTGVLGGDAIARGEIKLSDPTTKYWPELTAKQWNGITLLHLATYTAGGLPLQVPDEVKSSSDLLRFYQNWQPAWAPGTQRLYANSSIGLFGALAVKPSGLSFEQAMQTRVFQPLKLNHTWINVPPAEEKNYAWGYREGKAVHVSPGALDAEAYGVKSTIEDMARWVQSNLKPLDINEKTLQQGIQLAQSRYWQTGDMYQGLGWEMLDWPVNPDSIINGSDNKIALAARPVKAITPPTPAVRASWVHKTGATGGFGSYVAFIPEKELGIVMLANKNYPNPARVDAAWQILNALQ
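20 mM phosphate pH 7.0 + 0.01% (detergent screen) or 0.0001% Triton X-100; 5.3 nM AmpC reagent; cpd preinc 15 min RT; nitrocefin (800 uM stock) to start; A480 q20 s × 4 min; Activity was normalised to no-enzyme and no-compound control wells.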
AMA1-RON2 inh = qHTS for Inhibitors of AMA1-RON; Towards Development of Antimalarial Drug Lead: Primary Screen | Plasmodium falciparum AMA1 (3D7) - RON2 peptide interaction | AlphaScreen AMA1-biotinylated RON2 peptide binding | Potency, µM (highest dose often 58.2 µM), inactives show top-dose activity change, negative = inhibition, usual class: inhibitors | actives 0.2% (n = 360,000) | AID 720542, 2013;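 note: 0% = vehicle wells and -100% = peptide control; nearly all actives have a fitted effect of over 45% in size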
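AMA1 (3D7) with his tag at 25 nM final met compounds first, then biotinylated RON2 peptide at 25 nM; detection used donor plus acceptor beads, 10 µg/mL apiece, read by AlphaScreen after 30 min at room temperature.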
Sm TGR block = qHTS Assay for the Inhibitors of Schistosoma Mansoni Peroxiredoxins. Schistosoma mansoni thioredoxin glutathione reductase (TGR), Q962Y6. purified TGR, DTNB reduction, TNB absorbance 405 nm. Potency, µM (doses to about 114 µM), inactives show at the highest dose activity change, negative = inhibition, hits mostly inhibitors. actives 3% (n = 360,000). AID 485364, 2010; note: nearly all actives have a fitted effect of over 60% in size
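TGR 20 nM + NADPH 100 uM (dispensed conc.), cpd preinc 15 min RT; start with NADPH (500 uM addition) then DTNB (15 mM addition). Kinetic TNB absorbance, 405 nm filter. Four-parameter Hill fit across titration.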
FMDV inh = High Throughput Screening for Foot and Mouth Disease Virus Antivirals | FMDV antiviral cell-based qHTS | AID 1159524, 2015 | Potency, µM (highest dose often 57.9 µM), inactives show at the top dose activity change, negative = inhibition, hits mostly inhibitors | actives 1.2% (n = 410,000); calls by dose curve; tested in HEK293T cells; note: read-out not given here; nearly all actives have a fitted effect of over 45% in size
AmpC no deterg = qHTS Inhibitors of AmpC Beta-Lactamase (assay without detergent); P00811; AmpC nitrocefin hydrolysis, absorbance 480 nm, 0.0001% Triton; Potency, µM (series often up to 57.1 µM), inactives show at the top dose activity change, negative = inhibition, usual class: inhibitors; actives 0.52% (n = 330,000);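 note: plate controls were no compound for no effect and no enzyme for full effect; nearly all actives have a fitted effect of over 20% in size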
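20 mM phosphate pH 7.0 + 0.01% (detergent screen) or 0.0001% Triton X-100; 5.3 nM AmpC reagent; cpd preinc 15 min RT; nitrocefin (800 uM stock) to start; A480 q20 s × 4 min; Activity was normalised to no-enzyme and no-compound control wells.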
Active calls of the source: *; u = inconclusive; x = no result given; [ ] = dose if it differs, or a comment. A selection: hits, their analogues and other compounds. The true share with any hit is near 4.1%. Unless noted, calls come from the whole dose curve; as a rule, active = well fitted curve in the direction sought with a large enough effect; inconclusive = small, poorly fitted or top-dose-only effect, or another doubt; inactive = no such curve, though single readings can be large; an effect the other way counts as inactive or inconclusive. Unless noted, % is set by controls: 0 for no effect and ±100 for the full control effect; potency is the fitted concentration of half-maximal effect.

SMILES | AmpC detergent | AMA1-RON2 inh | Sm TGR block | FMDV inh | AmpC no deterg
C=Cc1ccc(Cn2c(C(=O)O)c(CNCCc3ccco3)c3ccc(C)cc32)cc1 | -5% | x | 22µM* | -7% | x
CCOC(=O)c1c(-c2ccc(OC)c(OC)c2)csc1NC(=O)c1ccc(F)cc1 | 13% | x | 11% | 0% | x
O=C(CCNc1ccc(F)cc1)c1cccc([N+](=O)[O-])c1 | -11% | -20% | 0.5µM* | 15% | -27%
CCOC(=O)[C@]12Cc3cc(Cl)ccc3[C@H]1N(CC(=O)OC)C(=O)c1ccccc12 | x | 6% | x | 10µM* | x
CCN(CC)c1nc(-c2ccccc2)nc2ccccc12 | -9% | 6% | 14% | u | -7%
COc1ccc(CNC(=O)CSc2nc3ccsc3c(=O)n2Cc2ccccc2Cl)cc1 | 2% | x | -5% | 4% | x
COCC(=O)N1CCC2(CC1)CCN(c1ccncc1)CC2 | x | x | x | -16% | x
Nc1cc(Cl)ccc1N1CCCCCC1 | -11% | -6% | 6.3µM* | 10% | -9%
COc1ccccc1N1C(=O)CC(Sc2nccc(C)n2)C1=O (centres undefined) | u | -11% | u | -26% | -17%
CC1=NN(c2ccc(Cl)cc2)C(=O)/C1=C\c1cccn1-c1ccc(S(N)(=O)=O)cc1 | -7% | u | -17% | 40µM* | -21%
O=[N+]([O-])C(=C1Nc2ccccc2N1)/C(Cl)=C(/Cl)Br | -3% | -15% | 6.3µM* | -8% | -3%
Cc1ccc(C)c(N2CCN(S(=O)(=O)c3ccc(-c4cc(C(F)(F)F)on4)s3)CC2)c1 | -7% | x | 12% | -16% | x
COCCn1c(C)cc(C(=O)COC(=O)c2ccccc2Br)c1C | -2% | -14% | -9% | 35µM* | 10%
O=C(CSc1n[nH]c(-c2cccs2)n1)N1CCN(S(=O)(=O)c2ccc3ccccc3c2)CC1 | 0% | -3% | 0% | 22µM* | -16%
O=C(OCc1cc(=O)n2nc(C3CCCCC3)sc2n1)c1ccccc1Cl | 10% | x | -2% | 36% | x
Cc1nnc(NC(=O)CSc2ccc(-c3ccco3)nn2)s1 | 0% | -4% | 14µM* | 12% | -28%
COc1ccccc1N1CCN(C(=O)c2ccc3nc(-c4ccco4)c(-c4ccco4)nc3c2)CC1 | 2% | -28% | 14µM* | u | 175%
CC(C)(C)C1CCc2c(sc(NC(=O)Cn3nnc(-c4ccccc4Cl)n3)c2C#N)C1 (centres undefined) | u | x | 1% | 0% | x
O=C(CN1CCN(Cc2ccccc2F)C1=O)NCc1cccnc1 | u | -2% | 0% | -19% | -19%
O=C(/C=C/NNC(=O)c1ccccc1)c1ccc(Br)cc1 | u | 18% | 1% | 7% | -38%
O=C1NC(=S)NC1=Cc1ccco1 | x | u | x | -7% | x
O=C(CN1CCN(Cc2ccccc2F)C1=O)NCc1ccco1 | 2% | -4% | 28µM* | -1% | -3%
Cc1cc(Nc2cc(F)ccc2C)n2ncnc2n1 | -4% | -2% | -3% | -4% | 28µM*
O=c1oc2ccccc2cc1-c1csc(Nc2nc3c(F)cccc3s2)n1 | u | 39% | -9% | 7.1µM* | -36%
CC(C)c1ccc(N2C(=O)C(Cl)=C(N3CCOCC3)C2=O)cc1 | -11% | -3% | 2% | -6% | -20%
SMILES | AmpC detergent | AMA1-RON2 inh | Sm TGR block | FMDV inh | AmpC no deterg
O=C1NC(c2ccccn2)Nc2sc3c(c21)CCC3 (centres undefined) | -3% | 94% | 32µM* | 37% | -25%
Cc1csc(C(C)N(C)C(=O)c2cc(NC(=O)C3CCC3)c3c(c2)nc(-c2ccncc2)n3C)n1 (centres undefined) | x | x | x | 15% | x
O=C(COCc1cc(-c2cccs2)on1)Nc1ccc(OC(F)(F)F)cc1 | 19% | x | 5% | -20% | x
CC(C)N1C(=O)S/C(=C/c2cccnc2)C1=O | 2% | 4% | 2% | 0% | -3%
CC1CC(C)CN(c2ncnc3c2cnn3-c2ccc(Cl)cc2)C1 (centres undefined) | 2% | 2% | 15% | 21% | -10%
O=C(c1cc(COc2cccc3cnccc23)on1)N1CCCC(CCCO)C1 (centres undefined) | 2% | 12% | 2% | 32µM* | -6%
CCOC(=O)C1CCN(C2=C(NS(=O)(=O)c3ccc(Br)cc3)C(=O)c3ccccc3C2=O)CC1 | 0% | 13µM* | -25% | -17% | -13%
O=C(CCc1ccccc1)NN1C(=O)C2C3C=CC(O3)C2C1=O (centres undefined) | -1% | 31% | x | -9% | -19%
COc1cccc(NC(=O)CSc2ccc(-c3sc(C)nc3C)nn2)c1 | -1% | -7% | 7% | 32µM* | 52%
Cc1nnc(SCC2=C(C(=O)O)N3C(=O)C(NC(=O)COc4ccc(F)cc4)C3SC2)s1 (centres undefined) | -6% | 7% | 14µM* | -5% | 3%
Cc1cnc(-n2ncc(C(=O)NC(C)(C)CO)c2-c2cccs2)nc1-c1ccc(F)cc1 | x | x | x | 21% | x
Cc1ncc2c(c1CNC(=O)c1cncs1)CCN(C(=O)c1ccsc1)C2 | x | x | x | -14% | x
CCN(CC)c1ccc(C2NC(=O)c3ccccc3N2)cc1 (centres undefined) | x | 6% | x | 11µM* | x
O=C(Nc1ccccc1)c1ccc(Br)c(S(=O)(=O)N2CCCCC2)c1 | 5% | x | 1% | 14µM* | x
CCC1C/C(=C\c2cccnc2)C(=O)/C(=C/c2cccnc2)C1 (centres undefined) | -18% | -19% | u | 3.5µM* | -15%
COC(=O)c1cc2c(cc1NC(=O)c1c(C)nn(-c3ccc(C)cc3)c1-n1cccc1)OCO2 | 27% | x | -5% | -22% | x
NC(=O)C1CCN(C2=C(NS(=O)(=O)c3ccc(Br)cc3)C(=O)c3ccccc3C2=O)CC1 | u | -7% | u | -18% | 109%
CC(=O)OCC1=C(C(=O)O)N2C(=O)C(NC(=O)C(C)Cn3cc(Cl)cn3)C2SC1 (centres undefined) | u | 39% | 28µM* | -13% | -34%
COc1cccc(NC(=O)N2CCN(c3nc(-c4cccc(OC)c4)cs3)CC2)c1 | -3% | -19% | 6% | 32µM* | -41%
O=C(NCc1ccco1)C(Cc1ccccc1)N1C(=O)C2C3C=CC(C3)C2C1=O (centres undefined) | 4% | 8% | 22µM* | -4% | -8%
O=C(CSc1nc(-c2ccccc2)nc2c1Cc1ccccc1O2)N1CCCCC1 | 9% | x | 5% | -24% | x
O=C(NCc1ccco1)C1CCN(c2nc3ccccc3n2Cc2ccccc2F)CC1 | -8% | -16% | 45µM* | -28% | 121%
